PMP22 txn – Cell-based coincidence reporter assay to measure PMP22 gene transcription in S16 Pmp22-F2sN cells - Primary screen; S16 Pmp22-F2sN Schwann cells, FLuc/NLuc coincidence luminescence, 24 h; Potency, µM (series often up to 57.5 µM), without a hit: at the top dose activity change, negative = inhibition, usual class: inhibitors; 43,000 tested, 2% active; active = clear falling dose curves in both reporters; inconclusive = both reporters move, but less clearly or upward; inactive = either reporter flat; the % is the NLuc reporter signal; note: % is set by controls: 0 for no effect and ±100 for the full control effect
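Luminescent read-out of sequential FLuc and NLuc signals from a reporter embedded in the Pmp22 3' UTR of S16 Schwann cells, taken after 24 h compound exposure at 37C; compounds reducing both signals score as inhibitors of expression.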
S16 F2sN tox – Cell viability qHTS assay in S16 Pmp22-F2sN cells; AID 1508642, 2021; Potency, µM (series often up to 57.5 µM), for inactives: top-dose activity change, negative = cytotoxicity, usual class: cytotoxic; 43,000 tested, 0.48% active; S16 Pmp22-F2sN Schwann cells (luciferase reporters placed in the Pmp22 gene) viability, CellTiter-Glo, 24 h; note: % is set by controls: 0 for no effect and ±100 for the full control effect; nearly all actives have a fitted effect of over 65% in size
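CellTiter-Glo counter-screen, qHTS, 1536-well. Cells: S16(c9) Pmp22-F2sN, 500-1,000/well in DMEM + 10% FBS. Cpd 23 nL pin transfer, 24 h, 37C/5% CO2. Read: luminescence, CCD imager.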
GALC G270D act – A Novel Cell-Based Assay to Identify Small Molecules for B -Galactocerebrosidase | P54803 | 145M-Twi-hGALC-G270D cells (Twitcher mouse brain line with human GALC G270D), HMU-beta-Gal fluorescence, 48 h | Potency, µM (series often up to 57.5 µM), hits mostly activators | 45,000 tested, 0.1% active; note: 0% is about no effect; nearly all actives have a fitted effect of over 65% in size
Target sequence (P54803 whole entry G286D): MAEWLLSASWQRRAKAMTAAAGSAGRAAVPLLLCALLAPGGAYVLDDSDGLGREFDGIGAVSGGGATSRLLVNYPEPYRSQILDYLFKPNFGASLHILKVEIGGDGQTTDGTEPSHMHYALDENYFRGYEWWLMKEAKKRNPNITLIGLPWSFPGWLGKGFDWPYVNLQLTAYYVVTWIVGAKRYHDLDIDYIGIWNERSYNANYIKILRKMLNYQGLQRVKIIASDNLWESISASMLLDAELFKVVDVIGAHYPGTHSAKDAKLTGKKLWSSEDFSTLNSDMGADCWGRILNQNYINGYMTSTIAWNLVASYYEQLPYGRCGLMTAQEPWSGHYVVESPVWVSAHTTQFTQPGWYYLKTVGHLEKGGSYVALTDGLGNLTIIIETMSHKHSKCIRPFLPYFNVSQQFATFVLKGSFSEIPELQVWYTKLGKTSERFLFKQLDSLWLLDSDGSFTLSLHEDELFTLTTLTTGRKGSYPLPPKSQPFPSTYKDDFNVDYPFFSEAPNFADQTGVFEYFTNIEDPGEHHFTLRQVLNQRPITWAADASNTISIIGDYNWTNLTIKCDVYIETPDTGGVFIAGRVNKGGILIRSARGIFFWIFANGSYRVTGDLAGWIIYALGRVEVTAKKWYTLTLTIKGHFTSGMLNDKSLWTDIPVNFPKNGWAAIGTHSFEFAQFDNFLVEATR
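Fluorogenic HMU-b-Gal hydrolysis (0.1 mM final, pH 5.2 citrate-phosphate with 1 mg/mL sodium taurocholate; carbonate stop buffer) measures mutant GALC activity after compound treatment of live 145M-Twi Twitcher brain cells stably carrying human GALC-G270D, with wild-type GALC line alongside; activation sought.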
pS6 MEF inh – Acumen qHTS Assay for Inhibitors of the mTORC1 Signaling Pathway in MEF (Tsc2-/-, p53-/-) Cells: Sytravon. Tsc2-/- p53-/- MEF, phospho-rpS6 immunofluorescence/PI, 24 h. Potency, µM (top dose mostly 38.3 µM), for inactives: at the highest dose activity change, negative = inhibition, usual class: inhibitors. 44,000 tested, 0.78% active. AID 493208, 2011;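 note: plate controls were DMSO for no effect and rapamycin for full effect; nearly all actives have a fitted effect of over 50% in size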
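Read-out: phospho-S6 Alexa-488 intensity over PI intensity per well, scored as % active cells using thresholds from rapamycin (7.5 nM) and DMSO controls. Tsc2-/-, p53-/- MEFs exposed to compound for 24 h; PI cell count recorded as viability.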
p53null 39C kill – qHTS Screen for Compounds that Selectively Target Cancer Cells with p53 Mutations: Cytotoxicity of p53 Null Cells at the Nonpermissive Temperature | H1299 p53-null (neo) cells, 39C, ATPlite viability, 24 h | Potency, µM (highest dose often 46.1 µM), inactives show top-dose activity, negative = cell killing, usual class: cytotoxic | 55,000 tested, 0.97% active | AID 904, 2007;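 note: 0% = DMSO only and -100% = full killing by 100 µM tamoxifen; nearly all actives have a fitted effect of over 50% in size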
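Concentration-response (up to 46 uM) was run for 24 h at the nonpermissive 39C on H1299-p53A138V or H1299-neo cells. ATP content was measured with ATPlite luminescence. AC50 values were Hill-modeled after normalizing between DMSO and 100 uM tamoxifen killing.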
p53null 32C tox – qHTS Screen for Compounds that Selectively Target Cancer Cells with p53 Mutations: Cytotoxicity of p53 Null Cells at the Permissive Temperature | Potency, µM (highest dose often 46.1 µM), for inactives: at the highest dose activity change, negative = cytotoxicity, hits mostly cytotoxic | H1299-neo p53 null cells, ATP luminescence, 24 h, 32C | 55,000 tested, 0.62% active;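 note: 0% = DMSO only and -100% = full killing by 100 µM tamoxifen; nearly all actives have a fitted effect of over 55% in size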
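H1299-neo, 600 cells/well; overnight 37C; cpd up to 46 uM, 24 h at 32C; ATPlite luminescence after 20 min RT; normalized to DMSO (0%) and tamoxifen 100 uM (100% kill); Hill-fit AC50.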
* marks the source's active call; other numbers are inactive results; i = inactive; ? = inconclusive; / = not tested or not shown; [ ] = remark or other dose. Rows were chosen to be rich in hits. Some 3% of all compounds tested hit in one or more screens of this group. Unless noted, calls come from the whole dose curve; as a rule, active = well fitted curve in the direction sought with a large enough effect; inconclusive = small, poorly fitted or top-dose-only effect, or another doubt; inactive = no such curve, though single readings can be large; an effect the other way counts as inactive or inconclusive. Potency is the fitted concentration of half-maximal effect.

SMILES	PMP22 txn	S16 F2sN tox	GALC G270D act	pS6 MEF inh	p53null 39C kill	p53null 32C tox
CCc1ccc(NC(=O)c2cnn(-c3ccccc3)c2-n2cccc2)cc1	-111%	-31%	i	-4%	32%	50%
Cc1ccc(S(=O)(=O)c2nnn3c2nc(NC2CCCCC2)c2sccc23)cc1C	?	?	i	7.4µM*	28%	4%
COc1ccc(N2CCN(CCCNC(=O)Cn3c(-c4cccs4)cc4ccccc43)CC2)cc1	?	2%	i	0%	2%	4%
CN1c2cc(Cl)ccc2-c2nc(SCC(=O)Nc3ccc(F)cc3F)ncc2S1(=O)=O	?	25µM*	i	-7%	?	-8%
CCS(=O)(=O)c1oc(-c2ccc(F)cc2)nc1S(=O)(=O)c1ccc(Br)cc1	3µM*	2.8µM*	i	2.6µM*	?	49%
COC(=O)Cc1c(C)c2ccc3c(c2oc1=O)CN(Cc1ccc(Cl)cc1)CO3	-8%	-1%	25µM*	-3%	16%	-8%
COc1ccc(S(=O)(=O)NCC(c2ccco2)S(=O)(=O)c2ccc(C)cc2)cc1C (stereo not drawn)	?	?	i	-4%	-28%	-1%
COc1ccccc1NC(=O)c1c(NCc2ccc(OC)c(OC)c2OC)sc2c1CCCC2	5µM*	?	i	-10%	27%	35%
CCCn1c(=N)c(C(=O)NCC2CCCO2)cc2c(=O)n3cc(C)ccc3nc21 (stereo not drawn)	?	8%	13µM*	-3%	5%	1%
Cc1nn(S(=O)(=O)c2ccc(F)cc2)c(C)c1S(=O)(=O)N1CCC(C)CC1	-1%	10%	i	-2%	-16%	0%
CCCCNC(=O)CSc1c2c(nc3ccc(Cl)cc13)CCCC2	?	40µM*	i	?	136%	8%
CCC(=O)N1CCc2cc(S(=O)(=O)NC(Cc3ccccc3)C(=O)NCc3ccccc3OC)ccc21 (stereo not drawn)	-8%	-15%	i	-8%	-6%	6%
Cc1ccc2occ(CC(=O)Nc3ccc(Cl)c(C(F)(F)F)c3)c2c1	?	?	i	12µM*	16µM*	25%
O=C(CCS(=O)(=O)c1nc(-c2ccc3c(c2)OCO3)cc(C(F)(F)F)n1)Nc1ccccc1F	?	12%	i	-2%	139%	46%
COc1ccc(F)cc1S(=O)(=O)NCC(c1ccco1)S(=O)(=O)c1cccs1 (stereo not drawn)	9.5µM*	13µM*	i	-12%	-29%	7%
CC(C)(C)OC(=O)N1CCC(c2c(C(=O)NCc3ccc(F)cc3)cnn2-c2ccc(F)cc2)CC1	?	-14%	i	-4%	3%	0%
CCC(NC(=O)Nn1cnnc1)(C(F)(F)F)C(F)(F)F	/	/	/	/	16%	0%
Cc1ccc(CNC(=O)c2ccc3nc(N4CCCCC4)sc3c2)cc1	-7%	-18%	i	0%	-11%	-11%
CCc1cccc(NC(=O)Cn2c(=O)n(CC(=O)NCCc3ccccc3)c(=O)c3ccccc32)c1	?	-5%	i	4%	13µM*	13µM*
CC(C)COc1ccc(C(=O)Nc2onc3c2CCCC3)cc1	6%	?	i	-6%	13µM*	?
O=S(=O)(NCCS(=O)(=O)N1CCN(c2ccccc2)CC1)c1ccc(Br)cc1	-3%	5%	i	-10%	-4%	5%
O=C(O)[C@@H]1CSCN1	/	/	i	/	/	/
Cc1ccc(C)n1-c1ccccc1N	/	/	/	/	?	13µM*
COc1ccccc1NC(=O)CSc1nnc(-c2ccccc2C)o1	2%	0%	i	-2%	4µM*	?
Cc1cccc(C(=O)N2CCc3cc(CNS(=O)(=O)c4cccs4)ccc32)c1	?	-28%	i	-8%	-16%	-12%
SMILES	PMP22 txn	S16 F2sN tox	GALC G270D act	pS6 MEF inh	p53null 39C kill	p53null 32C tox
COc1ccccc1N1CCN(C(CNC(=O)C(=O)NCc2cccnc2)c2cccnc2)CC1 (stereo not drawn)	?	-6%	i	-1%	20µM*	?
CCOC(=O)N1CCN(C(=O)COc2cccc3c2CCN(Cc2cccc(C)c2)C3=O)CC1	/	/	/	/	12%	9%
Cc1ccc(Cl)cc1N1CCN(CCCNc2ncnc3onc(-c4ccc(F)cc4)c23)CC1	18µM*	?	i	-1%	-1%	-1%
CCOC(=O)c1c(NC(=O)c2ccc(S(=O)(=O)N(C)C3CCCCC3)cc2)sc2c1CCN(C(C)C)C2	?	?	i	-10%	23%	4%
Cc1ccc(Cl)cc1NC(=O)Cn1ncc2c(C)n(Cc3ccccc3F)c(C)c2c1=O	?	-3%	i	1%	-24%	-9%
Cc1ccc(O)c(NC(=O)c2noc3c2CCCCC3)c1	?	-5%	i	-14%	13µM*	13µM*
COc1ccc(C(=O)NC(c2ccc(Cl)cc2)c2cc(Cl)c3cccnc3c2O)cc1 (stereo not drawn)	?	4µM*	i	2%	17%	?
COc1cc(OC)c(NC(=O)C2=C(C)C(=O)OC23CCN(C(C)=O)CC3)cc1Cl	0%	-7%	i	-8%	-9%	-3%
O=C(NCCCN1CCN(c2ccccc2F)CC1)c1cc2c(Cl)nc3ccccc3c2s1	?	17%	i	1%	?	-1%
COc1cc(-c2noc(-c3ccc(NCc4ccccc4)c([N+](=O)[O-])c3)n2)cc(OC)c1OC	-16%	13%	i	3%	?	?
Cc1cc(Nc2cccc(C(F)(F)F)c2)nc2ccc(NC(=O)c3cccnc3)cc12	?	?	i	?	?	28µM*
Cc1ccc(C)c(NC(=O)CSc2nnc3[nH]c(=O)cc(-c4ccccc4)n23)c1	?	-14%	i	0%	?	1.6µM*
C#CC(C)(CC)NC(=O)Cn1nnc(-c2ccc(OCc3ccccc3C)cc2)n1 (stereo not drawn)	-11%	-27%	i	-29%	-24%	-8%[9.22 µM]
COc1cccc(-c2oc3ccc(C)cc3c(=O)c2O)c1	?	-26%	i	?	22µM*	?
O=C(CN1C(=O)COc2ccc(S(=O)(=O)N3CCCC3)cc21)N1CCN(c2cccc(C(F)(F)F)c2)CC1	?	?	i	-10%	-14%	5%

From PubChem
